Laboratory results published in PMC4336329 (PLoS ONE, 2015).
Among all 310,000 compounds or so, about 14,000 (4.5%) showed an effect of 50% or more. The effect is printed as a negative number. This excerpt belongs to a sample that is enriched for strong results.

Each molecule was assayed against human ether-à-go-go-related gene (hERG) potassium channel (human, UniProt Q12809) (assay: primary screen, population patch clamp on CHO cells stably expressing hERG; higher = less effect of the substance).
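Note: peak tail current of the secondary pulse compared with the same well before compound.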

Chain of human ether-à-go-go-related gene (hERG) potassium channel (Q12809 whole entry, looked up): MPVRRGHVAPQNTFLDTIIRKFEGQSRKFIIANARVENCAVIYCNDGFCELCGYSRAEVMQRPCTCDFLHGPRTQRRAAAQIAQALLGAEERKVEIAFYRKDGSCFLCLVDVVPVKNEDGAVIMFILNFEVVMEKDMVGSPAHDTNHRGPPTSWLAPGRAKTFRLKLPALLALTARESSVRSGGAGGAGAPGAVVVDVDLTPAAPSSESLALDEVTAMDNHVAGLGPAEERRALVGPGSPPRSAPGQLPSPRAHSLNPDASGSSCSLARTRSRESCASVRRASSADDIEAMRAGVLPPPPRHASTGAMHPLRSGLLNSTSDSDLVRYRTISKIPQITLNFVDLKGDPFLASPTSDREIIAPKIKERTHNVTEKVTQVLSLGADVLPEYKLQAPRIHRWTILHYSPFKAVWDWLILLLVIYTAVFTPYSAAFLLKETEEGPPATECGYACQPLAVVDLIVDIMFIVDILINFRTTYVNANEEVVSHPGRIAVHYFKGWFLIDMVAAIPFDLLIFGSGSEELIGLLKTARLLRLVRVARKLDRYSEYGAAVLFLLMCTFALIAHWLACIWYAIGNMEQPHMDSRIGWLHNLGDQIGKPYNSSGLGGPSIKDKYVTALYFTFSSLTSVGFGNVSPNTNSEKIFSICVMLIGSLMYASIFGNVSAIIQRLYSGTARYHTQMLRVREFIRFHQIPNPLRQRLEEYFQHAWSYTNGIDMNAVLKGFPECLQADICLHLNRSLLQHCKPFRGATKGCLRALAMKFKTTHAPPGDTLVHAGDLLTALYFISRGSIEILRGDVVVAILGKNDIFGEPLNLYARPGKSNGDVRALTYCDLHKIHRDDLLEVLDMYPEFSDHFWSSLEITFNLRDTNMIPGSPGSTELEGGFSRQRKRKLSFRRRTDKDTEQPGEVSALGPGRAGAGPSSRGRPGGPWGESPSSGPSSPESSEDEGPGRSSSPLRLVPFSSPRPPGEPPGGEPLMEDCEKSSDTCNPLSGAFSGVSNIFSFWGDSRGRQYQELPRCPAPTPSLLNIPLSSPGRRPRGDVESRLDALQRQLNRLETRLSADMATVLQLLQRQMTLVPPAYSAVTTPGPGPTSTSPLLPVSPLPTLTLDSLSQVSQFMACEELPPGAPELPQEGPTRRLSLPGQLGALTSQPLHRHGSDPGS

Row | Structure (SMILES) | hERG current change (%, negative = inhibition) at 10uM [%]
1 | O=[N+]([O-])c1cc(Cl)ccc1N1CCCC1 | 5.05
2 | COc1cccc(CNC(=O)CCCn2nc(C)c3c(C)n(-c4ccccc4)nc3c2=O)c1 | -10
3 | CCN(CC)c1ncnnc1-c1ccccc1 | 15.9
4 | COCCNC(=O)Cn1cc(C(=O)c2ccccc2F)c2ccccc21 | 12.5
5 | C=CCNC(=O)C(=O)Nc1ccc2c(c1)N(S(=O)(=O)c1cccs1)CCC2 | -14.7
6 | Oc1ccccc1N1CCN(C(c2ccccc2)c2ccccc2)CC1 | 12.6
7 | Cc1ccc(C)c(OCc2nc3ccc(S(=O)(=O)Nc4c(C)n(C)n(-c5ccccc5)c4=O)cc3[nH]2)c1 | 7.31
8 | O=C(Cn1c(=O)n2ncnc2c2c3c(sc21)CCCC3)c1ccccc1 | -20.1
9 | Cc1ccc2c(c1)-c1ncc(C(=O)c3cc(Br)ccc3O)cc1CO2 | 15.7
10 | Cc1cccc(OCC(=O)N2CCN(S(C)(=O)=O)CC2)c1 | 11.2
11 | CN(C)CCCNS(=O)(=O)c1cc(Cl)c(Cl)cc1Cl | -27.8
12 | COc1ccc(N(Cc2cc3cc(OC)ccc3[nH]c2=O)S(=O)(=O)c2ccc(NC(C)=O)cc2)cc1 | 5.64
13 | COc1ccc2c(C)cc(N3CCCCCC3)nc2c1.O=C(O)C(=O)O | -82
14 | Cl.N=c1n(CCN2CCCC2)c2ccccc2n1CC(O)c1ccco1 (centres unmarked) | -34
15 | CC(C)CCNC(=O)c1cc(-c2cccs2)nc2ccccc12 | 5.1
16 | COc1ccc(CN(Cc2ccccn2)S(=O)(=O)c2ccc(-n3cnnn3)cc2)cc1 | -72.7
17 | COc1ccc(-c2nc(SC)n(C(=O)c3ccco3)n2)cc1 | 13.7
18 | CCOC(=O)c1c(C)noc1CP(=O)(c1ccccc1)c1ccccc1 | -6.61
19 | Oc1ccccc1CN1CCCC(N2CCN(c3cccc(C(F)(F)F)c3)CC2)C1 (centres unmarked) | -61.9
20 | O=C(CN1CCN(C(=O)c2ccccc2F)CC1)Nc1ccc(Br)cc1 | -64.6
21 | Cc1ccc2[nH]c(=O)c(CN(C(=O)c3cccc([N+](=O)[O-])c3)C(C)C)cc2c1 | -50.5
22 | CCOC(=O)N1CCC(NC(=O)c2ccc(Cl)cc2)CC1 | -14.5
23 | CCOC(=O)N1CCN(c2ncnc3scc(-c4ccccc4)c23)CC1 | -32.6
24 | CC1CN(C(=O)c2cccc(S(=O)(=O)N3CCN(c4ccc(F)cc4)CC3)c2)CC(C)O1 (centres unmarked) | -45.4

Row | Structure (SMILES) | hERG current change (%, negative = inhibition) at 10uM [%]
25 | CC(=O)Oc1ccc(C2OC(=O)c3ccccc3N2C(C)=O)cc1 (centres unmarked) | 1.12
26 | COc1cc(NC(=O)CN2CCN(c3ccccc3F)CC2)cc(OC)c1 | -10.2
27 | COc1cc2c(cc1OC)C(COc1ccc([N+](=O)[O-])cc1)N(C(C)=O)CC2 (centres unmarked) | -77.4
28 | COc1cc2c(cc1OC)C(C1c3cc4c(cc3CCN1C)OCO4)OC2=O (centres unmarked) | 4.1
29 | O=c1n(Cc2ccc(Cl)cc2)c2sc3c(c2c2ncnn12)CCCC3 | -39.1
30 | CC(=O)Nc1ccc(/C=N/NC(=S)NC(C)C)cc1 | 21.3
31 | CC1(C)C(=O)Nc2ccccc2N1C(=O)COc1ncnc2c(Cl)cc(Cl)cc12 | -9.51
32 | Fc1ccccc1-c1csc(=Nc2cccnc2)n1CCCn1ccnc1 | -60.1
33 | C=CCc1ccc(OCCOc2cccc3ccc(C)nc23)c(OC)c1.O=C(O)C(=O)O | -6.6
34 | O=C(Cn1cc[n+](CC(=O)c2ccc(Cl)cc2Cl)c1)c1ccc(Cl)cc1Cl.[Br-] | -61.5
35 | CC1CCN(c2nc3c(c(=O)n(C)c(=O)n3C)n2Cc2ccccc2)CC1 | -50
36 | O=S(=O)(NCC(c1cccnc1)N1CCN(c2ccc(F)cc2)CC1)c1ccc(F)cc1 (centres unmarked) | -69
37 | Cc1cc(Br)ccc1NS(=O)(=O)c1c(C)[nH]c(=O)[nH]c1=O | 11.6
38 | CCCCN1C(=S)NC[C@@H]1Cc1ccccc1 | -11.8
39 | COCCNC(C(=O)Nc1cc(Cl)cc(Cl)c1)c1ccccc1 (centres unmarked) | -16.4
40 | COc1cc(/C=N/n2nnnc2N)cc(OC)c1OC | -0.774
41 | COc1ccc(CCC(=O)NNC(=O)c2ccc(F)cc2)cc1 | 6.02
42 | COc1cc(C(=O)NCC2CCCO2)cc(OC)c1OC (centres unmarked) | 16.8
43 | CC(C)NC(=O)C1CCN(C2CCN(C(=O)c3scc4c3CCCC4)CC2)CC1 | -1.4
44 | S=c1nc(C2CCCCC2)n(-c2ccccc2)[nH]1 | 15.6
45 | COCC(C)NC(=O)c1ccc2c(c1)S(=O)(=O)c1ccccc1C2=O (centres unmarked) | 3.96
46 | Cc1ccc(C(=O)c2cc([N+](=O)[O-])ccc2N2CCN(C)CC2)cc1 | -64.5
47 | COCCNC(=O)c1cc(-c2ccccc2)nn1CC1CC(c2cccnc2)=NO1 (centres unmarked) | 2.9
48 | O=C(NCCCN1CCCCCC1)c1ccc(N2CCCC2=O)cc1 | 16.4

Row | Structure (SMILES) | hERG current change (%, negative = inhibition) at 10uM [%]
49 | C=CCn1c(NCc2ccc(OC)cc2)nc2ccccc21 | -17.2
50 | O=C(NN1C(=O)c2ccccc2NC1c1ccco1)c1ccc(Br)cc1 (centres unmarked) | -76.6
51 | CC1CCCC(C)N1CC(O)COCc1ccccc1F.Cl (centres unmarked) | 13.2
52 | NC(=O)CSc1nnc(NC(=O)C2CC(=O)N(c3ccc(F)cc3)C2)s1 (centres unmarked) | 26.1
53 | COc1ccc(O[C@H]2C=C[C@@H](c3ccccc3)O[C@@H]2CO/N=C/C[C@@H]2C=C[C@H](OC(C)=O)[C@@H](COC(C)=O)O2)cc1 | -9.17
54 | CCCc1oc(C(=O)O)cc1CN1CCOCC1.Cl | 8.54
55 | CC(C)(C)NC(=O)C(c1ccccn1)N(C(=O)C1CSC(=O)C1)c1ccc(F)cc1 (centres unmarked) | 6.26
56 | CN(C)/N=C/c1ccc(OS(=O)(=O)c2ccccc2)cc1 | 8.55
57 | Cc1nc2ccc(NC(=O)N3CCC(c4ccccc4)C3)cc2nc1C (centres unmarked) | -11.4
58 | Cc1ccc(C(=O)N/C(=C/c2ccccc2)C(=O)NCC2CCCO2)cc1 (centres unmarked) | -21.7
59 | Cl.Fc1ccc(C(c2nnnn2C2CCCC2)N2CCN(Cc3ccncc3)CC2)cc1 (centres unmarked) | -24.8
60 | C#CCOc1ccc(/C=C2/C(=O)ON=C2C)cc1Cl | 10.9
61 | COc1ccc(Cc2noc(CN(C)CC3CCN(Cc4ccccc4)CC3)n2)cc1OC | -22.9
62 | O=C(CNC(=O)c1ccc2c(c1)OCCO2)N/N=C/c1ccc(Cl)cc1 | 14.1
63 | O=C(COC(=O)CCC(=O)c1cccs1)Nc1cc(S(=O)(=O)N2CCOCC2)ccc1Cl | -53.5
64 | Fc1ccc(CSc2ccc3nnc(-c4cccs4)n3n2)cc1 | 17.1
65 | CCn1c(=O)c2c(cnn2C)c2ccccc21 | 2.58
66 | CN(CC(=O)Nc1ccc(F)cc1)C(=O)COC(=O)c1cc([N+](=O)[O-])ccc1N1CCOCC1 | -64.3
67 | CCC(C)NC(=O)CSc1nc2ccsc2c(=O)n1-c1ccc(OC)cc1 (centres unmarked) | -3.72
68 | O=C(c1ccco1)N1CCN(c2ncnc3c2oc2ccccc23)CC1 | -55.4
69 | O=C(NNC1=C(C(=O)C(F)(F)F)CCC1)c1cccc(Cl)c1 | 7.77
70 | Cc1n[nH]c(C)c1CCN.Cl | 12.9
71 | Cc1cccc(C(=O)NNC(=O)c2ccccc2-n2cccc2)c1 | 11.7
72 | CN(C)CCCN(C(=O)c1ccc(Cl)s1)c1nc2cc3c(cc2s1)OCO3 | -69

Row | Structure (SMILES) | hERG current change (%, negative = inhibition) at 10uM [%]
73 | COc1cc(CC(=O)N2CCC(n3nccc3NC(=O)C3CC3)CC2)cc(OC)c1OC | 12.8
74 | CCOc1ccc(CCNC(=O)CSc2cc(=O)n(C)c3ccc(Cl)cc23)cc1OCC | -21.4
75 | O=C(COC(=O)Cc1ccc(-c2ccccc2)cc1)NCc1ccccc1 | 20.8
76 | O=[N+]([O-])c1ccc(N2CCN(S(=O)(=O)c3ccccc3)CC2)c2cccnc12 | -76.8
77 | C=CCn1c(C2CC(=O)N(c3ccc(C)cc3)C2)nc2ccccc21 (centres unmarked) | -58.4
78 | C/C(=N\O)C(=O)NCCN1CCCCC1 | -10.2
79 | O=C(CSc1nc(C(F)(F)F)cc(=O)[nH]1)Nc1nccs1 | 18.5
80 | CC(C)(C)n1nc2c(c1NC(=O)c1ccccc1F)CS(=O)C2 (centres unmarked) | 15.6
81 | COc1ccc(OC)c(C(C(=O)NC2CCCCC2)N(C(=O)c2snc(C(N)=O)c2N)c2ccccc2OC)c1 (centres unmarked) | 14.8
82 | Cc1csc(NC(=O)CCc2c(C)nc3cc(-c4cccc(F)c4)nn3c2C)n1 | -17.3
83 | CCCCNC(=S)NNC(=O)c1cc(-c2cccnc2)nc2ccccc12 | -7.41
84 | Cc1ccc(N2CC(O)Cn3c2nc2c3c(=O)[nH]c(=O)n2C)cc1 (centres unmarked) | 13.3
85 | COc1cc(C2NCC(c3ccc(Cl)cc3Cl)c3c2[nH]c2ccccc32)cc(OC)c1OC.Cl (centres unmarked) | 7.58
86 | CCOc1cc(C)c(C(C)C)cc1S(=O)(=O)n1cnc(C)c1 | -18.7
87 | CN1CCC(C(=O)N2CCCC(C(=O)c3ccc4c5c(cccc35)CC4)C2)CC1 (centres unmarked) | -61.1
88 | CCN(CC)CCCN1C=C2C(=O)C(C)(OC(=O)CCc3ccccc3)C(=O)C=C2C=C1c1ccc(C#N)cc1 (centres unmarked) | -37.6
89 | Cc1cccnc1CN1CCN(Cc2nc(Cc3cccc(F)c3)no2)CC1 | -29.5
90 | CC(C)C[C@@H](CSc1ccccc1)N1CCN(C)CCC1=O | -16
91 | CCOC(=O)c1c(CN2CCN(c3ccccc3)CC2)oc2ccc(O)cc12 | -4.3
92 | CCN(Cc1cc2ccccc2[nH]c1=O)C(=O)C1CCCCC1 | -13.3
93 | CC(C)NC(=O)CSCc1ccccc1Cl | 12.9
94 | CCn1c(SCC(=O)c2ccc(Cl)s2)nnc1-c1cccs1 | -35.5
95 | CCc1ccc(OCC2c3cc(OC)c(OC)cc3CCN2C(C)=O)cc1 (centres unmarked) | -11.5
